# TROY signal inh = inhibitors of TROY-driven NF-kB signaling, primary screen, Q293 LMP1-TROYcd cells, NF-kB luciferase, uHTS. Q293 LMP1-TROYcd NF-kB luciferase reporter, 4 h. inhibition, % at 10 µM. 360,000 tested, 0.98% active. AID 1347056, 2019;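 active means compounds whose plate-normalised and pattern-corrected inhibition of the luciferase reporter signal at the single screening dose is 50% or more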
# TWEAK Fn14 block = inhibitors of TWEAK-Fn14 signaling, primary screen, luciferase reporter cells, uHTS | TWEAK-stimulated Fn14 reporter cells, luciferase luminescence, 8 h | inhibition, % at 10 µM | 360,000 tested, 2% active; in the data active means inhibition above about 50%
# KKLEB tox = cytotoxicity in KKLEB CF airway cells, primary screen, cytotoxicity control for CF NF-kB inhibitor project, cell-based, uHTS, fluorescence assay plates. KKLEB CF airway cells viability, ATPlite luminescence, overnight; hits give low values; cells stimulated with P. aeruginosa culture filtrate. activity change (cytotoxicity), % at 5 µM. 360,000 tested, 0.36% active. AID 602141, 2011;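 active means corrected activity change at or below -50% at 5 µM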
# LGR2 antag = inhibitors of bursicon-induced LGR2 CRE-luciferase signal, primary screen, cell-based, HEK293, CRE-luciferase reporter, bursicon stimulation. bursicon-stimulated, 4 h. inhibition, % at 9.99 µM. 380,000 tested, 0.35% active. AID 720647, 2013;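 active means drop in luminescence signal, shown as inhibition above about 50% in the replicate tests, limit read from the data, passing the limit was not always enough; inconclusive means probably only some replicates passing the limit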;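 further: agonist challenge used bursicon conditioned medium at about half maximal strength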
# EWS-Fli block = EWS/Fli-driven NR0B1 reporter inhibitors, primary screen, A673 cells, NR0B1 luciferase, luminescence, MLPCN library; viability-normalised; inhibition, % at 12.6 µM; 350,000 tested, 0.67% active; AID 651661, 2012;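 active means mean inhibition of at least 50% after viability correction, with every replicate also passing that limit; inconclusive means mean reaches 50% but only one of two replicates passes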;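 further: firefly luciferase signal divided by Alamar Blue viability fluorescence both relative to DMSO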
# CF NFkB block = inhibitors of PAF-induced NF-kB signaling, primary screen, cell-based, GFP fluorescence, uHTS; KKLEB NF-kB-GFP reporter, GFP fluorescence overnight; inhibition, % at 5 µM; AID 588850, 2011; 360,000 tested, 0.86% active;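 active means at least 50% inhibition at 5 µM, scaled per plate between neutral and stimulator controls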;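 further: PAF is a Pseudomonas aeruginosa culture filtrate used as stimulus; plate controls were PAF-stimulated DMSO wells for no effect and unstimulated DMSO wells for full effect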
# Numbers without * were called inactive; ? = inconclusive; nt = no result given. Sampled rows, rich in hits. Any-hit rate of the full collection: about 2.6%.
SMILES,TROY signal inh,TWEAK Fn14 block,KKLEB tox,LGR2 antag,EWS-Fli block,CF NFkB block
Cc1cccc2sc(NC(=O)c3ccc(OCC4CCCO4)cc3)nc12 (stereo not given),33.0,85.0*,2.3,-43.7,-66.5,-7.2
Cc1ccc(/C=C2\SC(=S)N(CCCC(=O)Nc3cc(C)on3)C2=O)cc1,23.5,72.6*,2.5,14.4,nt,3.1
Cc1ccc2c(c1)C(=O)CC(c1ccc3c(c1)OCCO3)O2 (stereo not given),-41.8,-11.6,-15.9,-45.4,-19.0,25.9
CN(C)CCNC(=O)c1sc2cccc(F)c2c1Cl,-12.4,-11.2,5.4,20.5,-19.3,10.1
Cc1cc(NCCCCCCCNc2cc(C)nc3cc([N+](=O)[O-])ccc23)c2ccc([N+](=O)[O-])cc2n1,33.6,77.0*,10.7,13.2,36.1,7.0
COc1ccc(Cn2nnnc2C(C(C)C)N(Cc2ccco2)Cc2cccs2)cc1 (stereo not given),nt,79.7*,0.6,nt,nt,-0.2
Cc1c(C(=O)Nc2ccc3c(c2)OCCO3)cnn1C,73.5*,91.3*,0.7,-14.6,19.8,12.3
O=C(NCc1cccnc1)/C(=C\c1ccc(-c2ccc(Cl)c(Cl)c2)o1)S(=O)(=O)c1ccccc1,89.4*,105.0*,-98.2*,102.5*,40.3,98.6*
COc1ccc(NC(=O)N(C)C[C@@H]2OCCCC[C@H](C)Oc3ccc(NC(=O)NC4CCCCC4)cc3C(=O)N([C@H](C)CO)C[C@@H]2C)cc1,nt,nt,nt,57.2*,-1.7,nt
Cc1c(CC(=O)NCCCCCC(=O)O)c(=O)oc2cc3c(cc12)CCC(C)(C)O3,-4.5,38.4,7.2,19.6,-7.7,14.2
C[C@@H]1CN([C@@H](C)CO)C(=O)c2cc(NC(=O)c3ccccc3)ccc2O[C@@H](C)CCCCO[C@@H]1CN(C)C(=O)CCC(F)(F)F,nt,nt,nt,-0.8,-6.8,nt
Nc1nnc(-c2cccnc2)s1,2.9,1.2,2.7,nt,nt,0.6
C[C@@H]1CN([C@@H](C)CO)C(=O)c2cc(C3=CCCCC3)cnc2O[C@@H]1CN(C)C(=O)c1ccncc1,nt,nt,nt,6.1,1.3,nt
Cc1cc(Nc2cccc(Cl)c2)nc(N2CCOCC2)n1,90.6*,92.5*,-16.2,20.8,nt,32.6
Cc1ccc(S(=O)(=O)c2c(C)cc(C)nc2Oc2cccc(C)c2C)cc1,-4.0,72.0*,-5.2,nt,nt,0.7
CCCCCN(C(=O)CCC(=O)OCc1ccc(C(C)C)cc1)c1c(N)n(CCCC)c(=O)[nH]c1=O,-22.2,10.5,-54.4*,13.4,15.4,54.5*
O=C(NC(=S)Nc1ccc(N2CCOCC2)cc1)c1ccc2c(c1)OCCO2,59.6*,51.3*,-11.9,-17.8,nt,14.7
COCC(C)n1c(C)cc(C(=O)COC(=O)c2c(C)nn(-c3ccccc3)c2C)c1C (stereo not given),-3.1,-18.4,-0.2,nt,nt,4.7
COc1ccc(S(=O)(=O)Nc2cccc3c2O[C@@H](CN(C)Cc2ccc(C(=O)O)cc2)[C@@H](C)CN([C@@H](C)CO)C3=O)cc1,nt,nt,nt,1.8,5.3,nt
COc1ccc(NC(=O)CN2C(=O)/C(=C3\SC(=S)N(C4CCS(=O)(=O)C4)C3=O)c3ccccc32)cc1 (stereo not given),7.0,28.0,1.4,30.9,12.1,39.1
COc1cc(C2CC(=O)N(c3ccc(C)cc3)C(=O)C2)cc(OC)c1OC,6.9,20.8,-0.5,-10.2,52.6*,-5.4
CCNc1nc(-c2cc(C)n(Cc3ccco3)c2C)cs1,-3.0,-2.8,4.4,2.5,-4.6,1.2
CCOC(=O)c1ccc(-n2cc(C(=O)c3cccnc3)nn2)cc1,-10.2,1.7,7.5,1.9,1.4,-21.2
COc1ccc(S(=O)(=O)/N=C2/C=CC(=O)C(C)=C2C)cc1,15.5,14.1,22.0,nt,nt,-11.3
COCCCn1c(SCC(=O)NC2CCCCC2)nc2ccccc2c1=O,-28.0,-5.4,7.0,5.9,-8.3,2.4
SMILES,TROY signal inh,TWEAK Fn14 block,KKLEB tox,LGR2 antag,EWS-Fli block,CF NFkB block
Cc1ccc(S(=O)(=O)Nc2ccc3c(c2)C(=O)N([C@@H](C)CO)C[C@@H](C)[C@@H](CN(C)C)OCCCC[C@H](C)O3)cc1,nt,nt,nt,-4.6,-7.4,nt
CCOC(=O)c1cnc(-n2nc(C)cc2C)nc1NC1CCCCC1,53.7*,49.2,-4.8,nt,nt,-5.8
O=C(O)C/C(=C\c1ccc(N2CCOCC2)c([N+](=O)[O-])c1)c1nc2ccccc2s1,51.6*,45.4,13.3,-24.1,-15.0,4.3
CO[C@H]1CN(C)C(=O)c2ccc(NS(C)(=O)=O)cc2OC[C@H](C)N(C(=O)CC2CC2)C[C@H]1C,nt,nt,nt,-10.2,3.3,nt
C[C@H](CO)N1C[C@H](C)[C@@H](CN(C)Cc2ccccc2C(=O)O)Oc2cc(-c3ccccc3)ccc2S1(=O)=O,nt,nt,nt,7.0,-4.1,nt
COc1ccc(C(=O)c2cnc3ccccc3c2-c2ccccc2)cc1,32.8,45.4,-20.8,nt,nt,45.6
COc1ccccc1C(=O)Nc1ccc2c(c1)OC[C@@H](C)N(CC1CC1)C[C@@H](C)[C@@H](OC)CN(C)C2=O,nt,nt,nt,-7.9,-12.2,nt
CC1(C)Cc2c(C#N)c(SCCOc3ccccc3)nc(N3CCOCC3)c2CO1,-2.9,52.9*,-16.0,nt,nt,46.1
Cc1csc(CNc2ncnc3ccc(-c4cccnc4)cc23)c1,29.1,21.0,-19.5,-7.0,17.9,16.9
C[C@H](NC(=O)C[C@@H]1C=C[C@H](NC(=O)C2CC2)[C@H](CO)O1)c1ccccc1,nt,nt,nt,-12.3,-2.6,nt
CCCC(=O)N1CCC2(CC1)CN(C(=O)C1CC1)[C@@H](CO)c1[nH]c3cc(OC)ccc3c12,nt,nt,nt,-15.6,-3.7,nt
N#Cc1c(NC(=O)c2ccccc2Cl)n(Cc2ccccc2)c2nc3ccccc3nc12,65.2*,86.2*,-43.3,19.0,2.3,29.2
Cc1ccc(C#N)c(SCc2nnc(-c3ccc(Cl)cc3)o2)n1,87.0*,97.6*,-39.6,65.6*,nt,-5.8
CC1CN(S(=O)(=O)c2ccc(C(=O)Nc3nc(-c4cc5ccccc5o4)cs3)cc2)CC(C)O1 (stereo not given),36.6,66.8*,-54.2*,18.9,15.9,50.4*
COc1ccc(-c2cc(C(F)(F)F)nc(S(=O)(=O)CCCC(=O)Nc3cccc(O)c3)n2)cc1OC,53.3*,95.9*,-79.7*,?,-6.6,85.8*
COc1ccc(-n2c(-c3ccc(Cl)cc3)c[n+]3c2CCc2ccccc2-3)cc1,41.5,24.7,-11.8,-0.3,22.6,-9.4
O=C(c1ccco1)N1CCN(c2nc(C(F)(F)F)nc3c2nnn3Cc2ccccc2)CC1,53.2*,54.8*,0.8,26.4,nt,-5.7

# Bioassay records from PubChem.
